This note sets out measurements from PubChem BioAssay AID720596 (The Scripps Research Institute Molecular Screening Center, 2013).

Molecules are shown by their SMILES. In all, about 370,000 compounds went through this assay and about 1,600 (0.43%) were called active. The list comes from a sample in which actives are over-represented; it also holds similar structures and randomly drawn compounds. A number with no mark means an inactive call. Rule as the data show it: active = inhibition above about 24%; inactive = the rest.

The assay has as its target Major prion protein (Homo sapiens) (UniProt P04156). Description: reduces human prion protein on the cell surface, primary screen, cell-based, TR-FRET (AID 720596). Also: 0% = median of the test wells and 100% = reference compound wells. The settings on record: cell surface PrPC, TR-FRET read-out; at 13.8 µM; hits give high values. On the technique in general: TR-FRET usually uses a lanthanide donor and a delayed reading to cut background.
The term inhibition denotes the drop in the measured response relative to a control, in per cent. `COc1ccc(S(=O)(=O)N2CCOCC2)cc1NC(=O)CSc1nnc(NC2CC2)s1`: the inhibition was 7.4%.

Regarding `CC(=O)N1c2ccc(S(=O)(=O)N3CCCC(C(=O)Nc4ccc(C)cc4C)C3)cc2CC1C` (stereo not drawn), the inhibition was 6.63%.

As to `C#CCSc1nnc(-c2sc3ccccc3c2Cl)o1`, the inhibition is 3.9%.

For `C=CCn1c(O)c(/C=N/N2CCOCC2)c(=O)[nH]c1=S`, the inhibition was -4.21%.

Regarding `CN(C)CCNC(=O)c1ccc(Cl)c2cc3ccccc3nc12`, the inhibition was 34.5% (active).

In the case of `CN1CCn2cnc(C(=O)NCC(=O)OC(C)(C)C)c2C1=O`, the inhibition was -0.34%.

On to `COc1ccc(-c2cc(-c3nnc(SCc4ccc([N+](=O)[O-])cc4)n3N)[nH]n2)cc1`, for which the inhibition is 0.13%.

With `N#Cc1ccc(OCC(=O)Nc2nc(-c3ccccn3)cs2)cc1`, the inhibition was 32.4% (active).

For the compound `O=C(NNC(=O)C(O)c1ccccc1)NC1CCCCC1` (stereo not drawn), the inhibition is 5.45%.

In the case of `CCOc1ccc(S(=O)(=O)N(CC(=O)O)c2ccccc2)cc1`, the inhibition is -3.25%.

Turning to `COC(=O)c1ccc(CSc2ccc(S(=O)(=O)N3CCCCC3)cn2)cc1`, the inhibition is 0.66%.

For `CCCOc1ccc(C2C(C(=O)c3ccc(C)o3)=C(O)C(=O)N2CCCn2ccnc2)cc1` (stereo not drawn), the inhibition is 39.3% (active).

Regarding `CCOC(=O)c1c(-c2ccccc2)oc2cc(Br)c(O)cc12`, the inhibition was 58.6% (active).

With `CCCC[C@H]1C2CC(OC(=O)NCc3ccccc3)C(C2)[C@H]2CCCCN21` (stereo partly drawn), the inhibition is -9.6%.

For the compound `Cc1ccc(C)c(S(=O)(=O)N2CCCOC2CNC(=O)C(=O)NC2CCCCC2)c1` (stereo not drawn), the inhibition was -1.91%.

For `CC(=O)c1c(C)[nH]c(C(=O)OCC(=O)Nc2c(C)n(C)n(-c3ccccc3)c2=O)c1C`, the inhibition is 6.5%.

`C[C@H]1CN([C@@H](C)CO)C(=O)CCCn2cc(nn2)CO[C@@H]1CN(C)S(=O)(=O)c1cccs1`: the inhibition is 6.24%.

In the case of `C=C(C)c1cccc(C(C)(C)NC(=O)NCCN(CC)CC)c1`, the inhibition is -1.16%.

As to `CCC(C)N(C(=O)COC(=O)c1nc(Cl)ccc1Cl)C1CCS(=O)(=O)C1` (stereo not drawn), the inhibition was 5.66%.

With `CCOc1ccc(C2/C(=C(/O)c3ccc4c(c3)CC(C)O4)C(=O)C(=O)N2CCCn2ccnc2)cc1` (stereo not drawn), the inhibition was 1.98%.

On to `Cn1cnc(S(=O)(=O)N2C[C@@H](O)COC[C@@H]3O[C@H](CC(=O)NC4CCC4)CC[C@H]32)c1`, for which the inhibition is 9.27%.

On to `Cc1cc2oc3ccc(NCCC4CCCN4C)cc3c(=O)c2cc1C` (stereo not drawn), for which the inhibition was -13.5%.

Take `COc1ccc(CN2CCC(c3nc4ccc(Cl)cc4[nH]3)CC2)cc1`: the inhibition was -13.1%.

Turning to `Cc1ccc(C(=O)Nc2ccccc2-c2ccccc2)cc1S(=O)(=O)Nc1ccccc1`, the inhibition is 25.5% (active).

As for `CCCCc1nc2cc(C(=O)NCCc3cnn(C)c3)ccc2o1`, the inhibition is -7.17%.

Regarding `CC(=O)c1nc(N2C(=O)C3CC=C(C)CC3C2=O)sc1C` (stereo not drawn), the inhibition is 38.2% (active).

With `COc1ccc(OC)c(-n2c(=S)[nH]c3cc(C(=O)N4CCCCC4)ccc3c2=O)c1`, the inhibition was 2.99%.

Turning to `COC(=O)CSc1nc(C2CC2)nc2ccccc12`, the inhibition was 34% (active).

Turning to `Cc1ccnc(NC(=O)C2CCN(S(=O)(=O)c3c(C)c(C)cc(C)c3C)CC2)c1`, the inhibition was 28.1% (active).

`N#Cc1c(N)nc2c3c(sc(=N)c2c1N)NC(=O)CC3c1ccccc1Cl` (stereo not drawn): the inhibition is 31.5% (active).

As for `CC(=O)c1sc2nc(SCC(=O)N3CCCCC3)[nH]c(=O)c2c1C`, the inhibition is 34.2% (active).

For the compound `CCCCCCCCn1c2c(c(=N)c3c1CCC3)CCCC2`, the inhibition is 34.1% (active).

Consider `OCCCNc1nccc(-c2cc(Nc3cccc(Cl)c3)ncn2)n1`, for which the inhibition was 29.2% (active).

On to `Nc1nc2c(Br)ccc(Br)c2cc1C(=O)NCCc1ccccc1`, for which the inhibition is 6.33%.

In the case of `COCn1c(C(O)c2ccccc2)cc2ccccc21` (stereo not drawn), the inhibition was 6.96%.

Regarding `CCCN(C(=O)CSc1nnc(N)s1)c1c(N)n(Cc2ccccc2)c(=O)[nH]c1=O`, the inhibition is -0.1%.

Take `Cc1sc2ncnc(SCC(=O)Nc3ccc(CN4CCCC4)cc3)c2c1C`: the inhibition was 33.7% (active).

Take `O=C(COC(=O)c1cnccn1)Nc1ccc(Cl)cc1C(F)(F)F`: the inhibition was 5.86%.

Turning to `Cc1c(S(=O)(=O)N2CC(C)CC(C)C2)c(=O)n(C)c(=O)n1C` (stereo not drawn), the inhibition was 5.95%.

`Cn1cc(CN2CCCCC2c2ccccn2)c(-c2ccc3c(c2)OCCO3)n1` (stereo not drawn): the inhibition is -3.25%.

In the case of `O=C(COC(=O)c1cc2c(s1)CCCC2)NCc1ccccc1Cl`, the inhibition was 0.1%.

As for `CCOC(=O)c1c(-c2ccccc2)oc2ccc(OC(=O)N(C)C)cc12`, the inhibition is -3.58%.

`COc1cc2[nH]c(=S)n(Cc3ccc(C)o3)c(=O)c2cc1OC`: the inhibition was -2%.

`O=C(c1ccc(F)cc1)c1cn(Cc2ccc(F)cc2)c2cc3c(cc2c1=O)OCCO3`: the inhibition is 34.4% (active).

As for `Cc1cc(=O)n2[nH]c(-c3sccc3-n3c(C)ccc3C)cc2n1`, the inhibition was 13.4%.

With `O=C1CCCC2=C1C(c1cccs1)CC(=O)N2c1ccc(F)cc1` (stereo not drawn), the inhibition is 0.75%.

On to `COc1ccc(CCN2C(=O)C3CC=C(C)CC3C2=O)cc1OC` (stereo not drawn), for which the inhibition is -3.31%.

In the case of `CCN(C(=O)[C@@H](C1CC1)[C@@H](O)c1ccc2ccccc2c1)c1ccccc1`, the inhibition is -3.85%.

`COc1cc(C)c(Cl)cc1S(=O)(=O)n1ccnc1`: the inhibition was -3.46%.

In the case of `CCOc1ccc(C(CC(=O)O)n2cnnn2)cc1OC` (stereo not drawn), the inhibition is -3.65%.

As to `COc1cc(F)ccc1-c1cc(C(=O)NCC2CCCCC2)[nH]n1`, the inhibition is 9.68%.

In the case of `COc1cccc(NC(=S)C(C#N)=C2N(C)c3ccccc3N2C)c1`, the inhibition was -1.55%.

Turning to `Nc1nc(NC(=O)/C=C/c2ccc(F)cc2)nn1-c1ccccc1`, the inhibition is -4.74%.

For `Cc1oc(-c2ccccc2Cl)[n+]([O-])c1C`, the inhibition is -0.12%.

As for `CC1(c2ccccc2)NC(=O)N(CC(=O)N2CC(=O)Nc3ccccc32)C1=O` (stereo not drawn), the inhibition was 1.68%.

Consider `Cc1nn(-c2ccccc2)c(=O)c2noc(C)c12`, for which the inhibition was 1.14%.

Regarding `Cc1nnc(NC(=O)CSc2nc(C3CCCCC3)nc3ccccc23)s1`, the inhibition was 2.15%.

With `Cc1sc(NC(=O)C2C3CCC(O3)C2C(=O)O)c(C(=O)OC(C)C)c1-c1ccc(Cl)cc1` (stereo not drawn), the inhibition was 7.78%.

For the compound `COc1ccc(C(=O)N2CCCCC2c2cc(C(=O)Nc3ccc(F)c(Cl)c3)no2)cc1` (stereo not drawn), the inhibition is -1.86%.

Turning to `N#Cc1c(-c2ccc(Cl)cc2)c2c([nH]c1=S)CCCC2`, the inhibition was -2.9%.

As for `CCCCCCCC(=O)NC(Nc1ccccc1OC)C(Cl)(Cl)Cl` (stereo not drawn), the inhibition is 1.28%.

Turning to `CCN(CC(=O)NCc1ccc(F)cc1)S(=O)(=O)c1ccc(Cl)s1`, the inhibition was -0.88%.

Take `O=c1[nH]c(=O)n(Cc2ccco2)c2c1C(C(F)(F)F)(C(F)(F)F)N=C(c1ccco1)N2`: the inhibition was -1.08%.

For `COC(=O)c1c(-c2cccs2)csc1NC(=O)CSc1ncnc2sc(C)c(C)c12`, the inhibition is -2.84%.

For `Cc1cc2cc(CNC(=O)c3cccs3)ccc2[nH]1`, the inhibition is 7.85%.

As to `CN(CCC(=O)Nc1cc(S(=O)(=O)N(C)C)ccc1Cl)CC(=O)Nc1ccc(F)cc1`, the inhibition was -6.03%.

As for `COc1cccc2sc3cc(NCC[C@@H]4CCCN4C)ccc3c(=O)c12`, the inhibition was 44.1% (active).

Regarding `O=C(CCCNS(=O)(=O)c1cccc2nsnc12)NCCN1CCN(c2ccccc2F)CC1`, the inhibition was -22.9%.

Turning to `COC(=O)Cc1[nH]n(-c2nc3ccccc3s2)c(=O)c1C(C)=Nc1ccc(OC)cc1`, the inhibition was 32.6% (active).

On to `O=C(O)C#Cc1cccc2ccccc12`, for which the inhibition was 17.9%.

As to `O=C(CCN1CCCO1)N1CCCC(N2CCN(c3cccc(C(F)(F)F)c3)CC2)C1` (stereo not drawn), the inhibition was 1.86%.

`Cc1ccc(CSc2ccc(S(=O)(=O)N3CCCCC3)cn2)cc1`: the inhibition is 33.8% (active).

Consider `CCc1c(C)[nH]c(=S)c(C#N)c1C`, for which the inhibition is 10%.

`O=C(CN1C(=O)C2C3C=CC(C3)C2C1=O)Nc1nc(-c2ccccn2)cs1` (stereo not drawn): the inhibition is 2.72%.

Turning to `O=C(Oc1ccccc1)Oc1ccc2c(c1)oc(=O)c1ccccc12`, the inhibition was 31.3% (active).

As to `CC(C)N(C(=O)CSc1nc(COc2ccccc2)nc2ccccc12)C(C)C`, the inhibition is 12.9%.

In the case of `N#Cc1c(-c2ccc(F)cc2)cc(C2CC2)nc1SCC(=O)c1cccs1`, the inhibition was 8.6%.

For the compound `Cc1ccsc1C(=O)OCC(=O)Nc1cccc(F)c1`, the inhibition was 25.2% (active).

For `Cn1cccc1C1(C(F)(F)F)NCCNC1=O` (stereo not drawn), the inhibition was -0.11%.

As for `CC1(c2ccc3ccccc3c2)NC(=O)NC1=O` (stereo not drawn), the inhibition is 9.52%.

Turning to `CC(C)CC(N=C1NC(C)(C)Cc2ccccc21)C(=O)O` (stereo not drawn), the inhibition is -0.6%.

Turning to `CN(C(=O)CSc1nc(C2CC2)nc2ccccc12)c1nc(-c2ccccc2)cs1`, the inhibition was -2.06%.

For `CCn1c(SCC(=O)Nc2nc(C)cs2)nnc1C(C)NC(=O)c1ccccc1` (stereo not drawn), the inhibition was -3.46%.

Take `CCc1c(C)nc2cc(C)[nH]n2c1=O`: the inhibition is 1.02%.

As for `COc1ccc2c(c1)[C@@]13CCCCC1[C@@H](C2)NCC3` (stereo partly drawn), the inhibition is 1.48%.

`N#Cc1c(-c2cccs2)nc(SCC(=O)c2ccc(Br)cc2)[nH]c1=O`: the inhibition was 49.9% (active).

`CSc1ncc(C(=O)Nc2ccc(C)cc2C)c(C)n1`: the inhibition is -0.45%.

For the compound `Cc1ccc(C)c(NC(=O)CCS(=O)(=O)c2ccccc2)c1`, the inhibition is 4.81%.

With `COc1ccc(S(=O)(=O)N2CCOCC2)cc1NC(=O)CSc1ncnc2ccccc12`, the inhibition is 47.3% (active).

For the compound `CC(=O)Nc1ccc(S(=O)(=O)N2CCC(NC(=O)c3ccccc3)CC2)cc1`, the inhibition is -5.81%.

As for `Cc1ccc(-c2nc3ccccc3c(=O)n2-c2ccc(Br)cn2)cc1`, the inhibition is 0.03%.

`Cc1ccc(NC(=O)C(=O)NCC2CCN(C(=O)c3cccc([N+](=O)[O-])c3)CC2)cc1`: the inhibition is -5.67%.

As for `COc1ccc(-n2nnnc2SCc2nc(N)nc(N3CCOCC3)n2)cc1`, the inhibition was 2.17%.
